Results published in PubChem BioAssay (Tox21).
Inconclusive results are not listed. Where a call stands in place of a potency, no number is given. Values without a mark were called inactive. The source made the active and inactive calls. The call rests on the fitted dose curve.

assay: p53 small molecule agonists, cell-based qHTS assay with rat liver microsomes: qHTS cell viability counter screen (AID 1963580); conditions: p53RE-bla HCT-116 + rat microsomes, ATP viability, 16 h; series mostly up to 66 µM
Summary of the method: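 Cytotoxicity counter screen: intracellular ATP read by CellTiter-Glo luminescence in the p53 reporter wells. HCT-116 p53RE-bla cells were treated for 16 h at 37 C alongside rat liver microsomes and NADPH, each 0.5 mg/mL final.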
Further: nearly all actives have a fitted effect of over 45% in size.

Row | SMILES | Potency | activity change, negative = cytotoxicity
1 | c1cc2c3c(c1)ccc1cccc(c13)C2 | inactive | 
2 | CCOC(=O)N1CCC(Nc2ccc(Cl)cc2N)CC1 | inactive | 
3 | CCCCCC(=O)OCCc1ccccc1 | inactive | 
4 | COc1cc(C(C)C)ccc1C |  | 0.485% [at 13.5 µM]
5 | CCCCCCCCCCOCC(O)CN (stereo not given) | inactive | 
6 | CC(C)(Oc1ccc(Cl)cc1)C(=O)OCCCOC(=O)C(C)(C)Oc1ccc(Cl)cc1 | inactive | 
7 | CCCCCCCC(=O)Oc1c(Br)cc(C#N)cc1Br | inactive | 
8 | O=C(C(Cl)Cl)N1CCOC12CCCCC2 | inactive | 
9 | COc1ccc(-c2coc3cc(O)ccc3c2=O)cc1 | inactive | 
10 | COc1ccc2nc(SCc3ncc(C)c(OC)c3C)[nH]c2c1 | inactive | 
11 | O=S(=O)(O)c1ccc(Cl)cc1 | inactive | 
12 | CC(C)OC(=O)C(C)N(C(=O)c1ccccc1)c1ccc(F)c(Cl)c1 (stereo not given) | inactive | 
13 | CCOC(=O)c1c(N)sc2c1CCN(Cc1ccccc1)C2 | inactive | 
14 | CN(C)CCCCl | inactive | 
15 | CCCCNc1c(C(=O)OCC)c(C)nc2c1cnn2CC | inactive | 
16 | C=C(C)C(=O)OC1CC(C)CC(C)(C)C1 (stereo not given) | inactive | 
17 | Nc1cc(C(=O)O)ccc1Cl | inactive | 
18 | O=C(NC1CCN(CCc2c[nH]c3ccccc23)CC1)c1ccccc1 | inactive | 
19 | O=C(O)CCCc1c[nH]c2ccccc12 | inactive | 
20 | NC(CO)C(=O)NNCc1ccc(O)c(O)c1O (stereo not given) | inactive | 

Row | SMILES | Potency | activity change, negative = cytotoxicity
21 | CCN(CC)c1cccc(C)c1 | inactive | 
22 | CCCC(C)c1ccccc1O (stereo not given) | inactive | 
23 | CCO[Si](C)(CCCOCC1CO1)OCC (stereo not given) | inactive | 
24 | O=C(O)c1cn(C2CC2)c2cc(Cl)c(F)cc2c1=O | inactive | 
25 | CCCC(=O)O[C@]1(C(=O)CC)CC[C@H]2[C@@H]3CCC4=CC(=O)CC[C@]4(C)[C@H]3[C@@H](O)C[C@@]21C | inactive | 
26 | CCC(=O)Oc1ccc2c(c1)CC[C@@H]1[C@@H]2CC[C@@]2(C)[C@H]1C[C@@H](OC(=O)CC)[C@@H]2OC(=O)CC | inactive | 
27 | C[C@H](O)C(=O)Nc1c(I)c(C(=O)NC(CO)CO)c(I)c(C(=O)NC(CO)CO)c1I | inactive | 
28 | CC1(C)CCC(C)(C)c2cc(NC(=O)c3ccc(C(=O)O)cc3)ccc21 | inactive | 
29 | O=C=NCc1cccc(CN=C=O)c1 |  | 10.6% [at 13.5 µM]
30 | CCCCC(=O)O[C@]1(C(=O)CO)CC[C@H]2[C@@H]3CCC4=CC(=O)CC[C@]4(C)[C@H]3[C@@H](O)C[C@@]21C | inactive | 
31 | CC[C@H](NC(C)C)[C@H](O)c1ccc(O)c2[nH]c(=O)ccc12 | inactive | 
32 | O=[N+]([O-])c1ccc(CO)cc1 | inactive | 
33 | CCN(CC)c1ccc(C=O)cc1 | inactive | 
34 | O=c1[nH]c(=O)n([C@H]2O[C@H](CO)[C@@H](O)[C@@H]2O)cc1/C=C\Br | inactive | 
35 | O=C(O)c1cc(O)c2c(c1)C(=O)c1cccc(O)c1C2=O | inactive | 
36 | CC(=O)Nc1ccc(N)cc1 | inactive | 
37 | Nc1ccccc1O | inactive | 
38 | CCCCCCCCCC=O | inactive | 
39 | CN1CCN(c2c(F)cc3c(=O)c(C(=O)O)cn4c3c2OCN4C)CC1 |  | -2.46% [at 13.5 µM]
40 | COc1ccc2sc(C(=O)Nc3nnn[nH]3)c(OC(C)C)c2c1 | inactive | 

assay: p53 small molecule agonists, cell-based qHTS assay: qHTS cell viability counter screen (AID 1963581); conditions: p53RE-bla HCT-116 viability, ATP luminescence, 16 h; series mostly up to 66 µM; further: potency means the concentration at half of the fitted maximal effect
Summary of the method: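 Luminescence from CellTiter-Glo, reflecting ATP content, serves as the cytotoxicity measure; it is taken after the 2 h reporter substrate step in HCT-116 p53RE-bla cells dosed for 16 h at 37 C.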

Row | SMILES | Potency | activity change, negative = cytotoxicity
41 | c1cc2c3c(c1)ccc1cccc(c13)C2 | inactive | 
42 | CCOC(=O)N1CCC(Nc2ccc(Cl)cc2N)CC1 | inactive | 
43 | CCCCCC(=O)OCCc1ccccc1 | inactive | 
44 | COc1cc(C(C)C)ccc1C |  | -2.99% [at 13.5 µM]
45 | CCCCCCCCCCOCC(O)CN (stereo not given) | inactive | 
46 | CC(C)(Oc1ccc(Cl)cc1)C(=O)OCCCOC(=O)C(C)(C)Oc1ccc(Cl)cc1 | inactive | 
47 | CCCCCCCC(=O)Oc1c(Br)cc(C#N)cc1Br | inactive | 
48 | O=C(C(Cl)Cl)N1CCOC12CCCCC2 | inactive | 
49 | COc1ccc(-c2coc3cc(O)ccc3c2=O)cc1 | inactive | 
50 | COc1ccc2nc(SCc3ncc(C)c(OC)c3C)[nH]c2c1 | inactive | 
51 | O=S(=O)(O)c1ccc(Cl)cc1 | inactive | 
52 | CC(C)OC(=O)C(C)N(C(=O)c1ccccc1)c1ccc(F)c(Cl)c1 (stereo not given) | inactive | 
53 | CCOC(=O)c1c(N)sc2c1CCN(Cc1ccccc1)C2 | inactive | 
54 | CN(C)CCCCl | inactive | 
55 | CCCCNc1c(C(=O)OCC)c(C)nc2c1cnn2CC | inactive | 
56 | C=C(C)C(=O)OC1CC(C)CC(C)(C)C1 (stereo not given) | inactive | 
57 | Nc1cc(C(=O)O)ccc1Cl | inactive | 
58 | O=C(NC1CCN(CCc2c[nH]c3ccccc23)CC1)c1ccccc1 | inactive | 
59 | O=C(O)CCCc1c[nH]c2ccccc12 | inactive | 
60 | NC(CO)C(=O)NNCc1ccc(O)c(O)c1O (stereo not given) | inactive | 

Row | SMILES | Potency | activity change, negative = cytotoxicity
61 | CCN(CC)c1cccc(C)c1 | inactive | 
62 | CCCC(C)c1ccccc1O (stereo not given) | inactive | 
63 | CCO[Si](C)(CCCOCC1CO1)OCC (stereo not given) | inactive | 
64 | O=C(O)c1cn(C2CC2)c2cc(Cl)c(F)cc2c1=O | inactive | 
65 | CCCC(=O)O[C@]1(C(=O)CC)CC[C@H]2[C@@H]3CCC4=CC(=O)CC[C@]4(C)[C@H]3[C@@H](O)C[C@@]21C | inactive | 
66 | CCC(=O)Oc1ccc2c(c1)CC[C@@H]1[C@@H]2CC[C@@]2(C)[C@H]1C[C@@H](OC(=O)CC)[C@@H]2OC(=O)CC | inactive | 
67 | C[C@H](O)C(=O)Nc1c(I)c(C(=O)NC(CO)CO)c(I)c(C(=O)NC(CO)CO)c1I | inactive | 
68 | CC1(C)CCC(C)(C)c2cc(NC(=O)c3ccc(C(=O)O)cc3)ccc21 | inactive | 
69 | O=C=NCc1cccc(CN=C=O)c1 |  | 8.14% [at 13.5 µM]
70 | CCCCC(=O)O[C@]1(C(=O)CO)CC[C@H]2[C@@H]3CCC4=CC(=O)CC[C@]4(C)[C@H]3[C@@H](O)C[C@@]21C | inactive | 
71 | CC[C@H](NC(C)C)[C@H](O)c1ccc(O)c2[nH]c(=O)ccc12 | inactive | 
72 | O=[N+]([O-])c1ccc(CO)cc1 | inactive | 
73 | CCN(CC)c1ccc(C=O)cc1 | inactive | 
74 | O=c1[nH]c(=O)n([C@H]2O[C@H](CO)[C@@H](O)[C@@H]2O)cc1/C=C\Br | inactive | 
75 | O=C(O)c1cc(O)c2c(c1)C(=O)c1cccc(O)c1C2=O | inactive | 
76 | CC(=O)Nc1ccc(N)cc1 | inactive | 
77 | Nc1ccccc1O | 32 µM (active) | 
78 | CCCCCCCCCC=O | inactive | 
79 | CN1CCN(c2c(F)cc3c(=O)c(C(=O)O)cn4c3c2OCN4C)CC1 |  | 0.627% [at 13.5 µM]
80 | COc1ccc2sc(C(=O)Nc3nnn[nH]3)c(OC(C)C)c2c1 | inactive | 
